Assay outcomes: PubChem, several laboratories
HSP90 inh – HSP90 refolding inhibition in rabbit reticulocyte lysate; hit rate 0.91% among 290,000; luciferase refolding luminescence, 3 h; inhibition, % at 5.6 µM;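 active means inhibition above the screen-wide mean plus 3 SD, computed separately per campaign, cut at about 16% in these data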;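 further: inhibitors lower the luminescence because luciferase stays unfolded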
SENP8 block-1 – inhibitors of human SENP8 protease | purified SENP8, Z-RLRGG-aminoluciferin cleavage, luminescence | hit rate 1.2% among 330,000 | inhibition, % at 10 µM | Q96LD8; in the data active means inhibition above about 50%
Target sequence (Q96LD8 whole entry, looked up): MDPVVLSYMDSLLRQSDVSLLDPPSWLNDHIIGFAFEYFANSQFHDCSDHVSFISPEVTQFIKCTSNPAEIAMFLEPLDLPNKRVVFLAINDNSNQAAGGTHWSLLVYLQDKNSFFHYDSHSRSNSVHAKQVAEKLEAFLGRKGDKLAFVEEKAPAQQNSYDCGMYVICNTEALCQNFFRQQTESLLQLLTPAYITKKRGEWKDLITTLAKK
SENP8 block-2 – blocks human SENP8 cleavage of Nedd8 substrate; Q96LD8; inhibition, % at 20 µM; hit rate 0.64% among 360,000; AID 602440; recombinant SENP8, Nedd8 substrate fluorescence; in the data active means inhibition mostly above about 40%, no sharp cut-off; inactive means mostly below about 27%
SENP7 block – inhibitors of human SENP7 protease; inhibition, % at 5 µM; Q9BQF6; recombinant SENP7, Z-RLRGG-aminoluciferin luminescence, 40 min; hit rate 1.5% among 330,000;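 active means inhibition above about 50% at the single test dose, limit read from the data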
SENP6 inh – inhibitors of human SENP6 protease; Q9GZR1; Recombinant SENP6 catalytic domain, aminoluciferin luminescence; inhibition, % at 10 µM; hit rate 1.8% among 330,000;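 active means inhibition above about 50% at the single tested dose, limit read from the data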
SENP8 conf – human SENP8 inhibition, confirmed; shares compounds with SENP7 block; Recombinant SENP8, Z-RLRGG-aminoluciferin luminescence, 60 min; inhibition, % at 12.5 µM; hit rate 40% among 6,200; AID 488912;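 active means mean inhibition across replicates above about 50%, limit read from the data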
SENP6 confirm – confirmation of human SENP6 protease inhibitors; inhibition, % at 12.5 µM; shares compounds with SENP7 block; hit rate 58% among 6,200; recombinant SENP6, Z-RLRGG-aminoluciferin luminescence
SENP7 conf – confirmation of human SENP7 protease inhibitors. hit rate 69% among 6,200. recombinant SENP7, Z-RLRGG-aminoluciferin luminescence, 40 min. shares compounds with SENP7 block. inhibition, % at 12.5 µM. AID 488917
Casp3 select – inhibits human caspase-3 in SENP selectivity test; shares compounds with SENP7 block; purified caspase-3, Z-DEVD-aminoluciferin luminescence, 60 min; inhibition, % at 12.5 µM; hit rate 60% among 6,200; AID 488918;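 active means mean inhibition above about 50%, limit read from the data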
Target sequence (P42574 28-227 limits assumed): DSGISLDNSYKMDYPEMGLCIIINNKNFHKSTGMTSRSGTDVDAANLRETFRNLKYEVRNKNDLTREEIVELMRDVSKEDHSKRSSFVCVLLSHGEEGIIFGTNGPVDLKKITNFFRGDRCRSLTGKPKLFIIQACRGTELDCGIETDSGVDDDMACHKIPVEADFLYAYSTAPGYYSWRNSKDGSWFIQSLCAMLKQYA
Luc interf – luminescence interference (SENP counter-screen) | shares compounds with SENP7 block | Pre-incubated SENP8/Z-RLRGG-aminoluciferin, luciferase luminescence interference | inhibition, % at 12.5 µM | hit rate 39% among 6,200 | AID 488919;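 active means mean inhibition above about 50% when retested at one dose, limit read from the data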
Large screens that a line does not name were inactive (follow-up assays come after a bar, where shown). Compounds with a hit are over-represented: about 2.8% of the library has one in this group of screens.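 How the source made its calls, unless noted: active means mean inhibition above about 50% in the one-dose retest (limit read from the data); inactive means the rest.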

CCOc1ccc(N/C(N)=N/c2nc(CSc3nnc(C)s3)cc(=O)[nH]2)cc1	SENP6 inh 54.7 | SENP8 conf inactive | SENP6 confirm inactive | SENP7 conf inactive | Casp3 select inactive | Luc interf inactive
CCN(CC)S(=O)(=O)c1cc(C)c(C)cc1Br	none
CN(C)c1ccc(N=Cc2nc(-c3ccccc3)oc2OC(=O)c2cccc(Cl)c2)cc1	SENP7 block 72, SENP6 inh 64 | SENP8 conf inactive | SENP6 confirm inactive | SENP7 conf inactive | Casp3 select inactive | Luc interf inactive
Cc1cccc(/C=N/NC(=O)c2cc(-c3cccnc3)nc3c2c(C)nn3-c2ccccc2)c1	SENP7 block 77 | SENP8 conf inactive | SENP6 confirm inactive | SENP7 conf inactive | Casp3 select inactive | Luc interf inactive
CN(C)c1ccc(/C=N/NC(=O)C(=O)N2CCCCCC2)cc1	SENP8 block-1 85.9 | SENP8 conf inactive | SENP6 confirm inactive | SENP7 conf inactive | Casp3 select inactive | Luc interf inactive
CN(C)/C=C1\C(=O)N(c2ccc([N+](=O)[O-])cc2)N=C1c1ccccc1	SENP8 block-1 95, SENP8 block-2 62, SENP7 block 97, SENP6 inh 98 | SENP8 conf 98 | SENP6 confirm 99 | SENP7 conf 103 | Casp3 select 95 | Luc interf 97
Oc1[nH]c2ccccc2c1N=Nc1ccccn1	none (no result: HSP90 inh, SENP8 block-1, SENP7 block, SENP6 inh)
O=C(Nc1ccc(Nc2ccccc2)cc1)Nc1ccccc1Cl	SENP8 block-1 85.8, SENP7 block 85.1, SENP6 inh 88.4 | SENP8 conf 70.9 | SENP6 confirm 89.4 | SENP7 conf 98.9 | Casp3 select 56.1 | Luc interf 63.0
CCC(=O)Nc1c(C#N)c2nc3ccccc3nc2n1-c1ccccc1C	SENP6 inh 54.5 | SENP8 conf inactive | SENP6 confirm inactive | SENP7 conf inactive | Casp3 select inactive | Luc interf inactive
Clc1ccc(-c2nnc(-c3ccccc3)o2)c(Cl)c1	SENP8 block-1 90.2, SENP7 block 97.0, SENP6 inh 96.0 | SENP8 conf 84.8 | SENP6 confirm 86.6 | SENP7 conf 94.9 | Casp3 select 87.5 | Luc interf inactive
COc1ccc(C2N=C(c3ccccc3)NO2)cc1OC (stereo not given)	none
O=S(=O)(NCc1ccccn1)c1cc(OCC(F)(F)F)ccc1OCC(F)(F)F	none
O=c1c2ccccc2ncn1Cc1ccc(Cl)c(Cl)c1	none
Oc1ccc(/C=N/Nc2cc(N3CCOCC3)nc(N3CCOCC3)n2)cc1O	none
O=C(NCc1ccccc1)c1c[nH]c2ccc(S(=O)(=O)Nc3ccc4c(c3)OCCO4)cc2c1=O	none
O=C(Nc1nncs1)c1cc(-c2ccncc2)nc2ccc(Cl)cc12	none
CSc1ccc(CN(C)C(=O)c2cc(S(=O)(=O)NCc3ccccc3)ccc2C)cc1	none (no result: HSP90 inh)
CC(=O)Nc1ccc(S(=O)(=O)N2CCSC2c2ccccc2Cl)cc1 (stereo not given)	none
COc1ccc(CN2CCNC(=O)C2CC(=O)N(C)Cc2ccno2)c(F)c1 (stereo not given)	none
Cc1ccc(-n2ncc3c(SCC(N)=O)ncnc32)cc1C	SENP8 block-1 57 | SENP8 conf inactive | SENP6 confirm inactive | SENP7 conf inactive | Casp3 select inactive | Luc interf inactive
CCOc1ccc(-c2nnc(-c3ccccc3)o2)cc1	SENP8 block-1 91, SENP7 block 93, SENP6 inh 96 | SENP8 conf inactive | SENP6 confirm inactive | SENP7 conf inactive | Casp3 select inactive | Luc interf inactive
Cc1[nH]n(-c2ccc([N+](=O)[O-])cc2)c(=O)c1C=NCCN1CCN(C(=O)c2ccc(Br)cc2)CC1	SENP7 block 88.5, SENP6 inh 63.8 | SENP8 conf inactive | SENP6 confirm inactive | SENP7 conf inactive | Casp3 select 55.1 | Luc interf 56.3
CC(=O)Nc1nc2cc3c(cc2s1)OCCO3	HSP90 inh 17.4, SENP8 block-1 61.2, SENP7 block 79.3, SENP6 inh 76.7 | SENP8 conf 78.1 | SENP6 confirm 76.4 | SENP7 conf 93.7 | Casp3 select 88.7 | Luc interf 74.2
c1ccc(N2CC3CCc4ccccc4C3=N2)cc1 (stereo not given)	SENP7 block 59, SENP6 inh 57 | SENP8 conf inactive | SENP6 confirm 51 | SENP7 conf 72 | Casp3 select inactive | Luc interf inactive
Cc1occc1C(=O)N/N=C/c1ccc(Br)s1	SENP8 block-1 81, SENP7 block 88, SENP6 inh 88 | SENP8 conf inactive | SENP6 confirm 78 | SENP7 conf 95 | Casp3 select 89 | Luc interf 53
c1ccc(-c2noc(-c3cccc4ccccc34)n2)nc1	SENP8 block-1 89.1, SENP7 block 90.3, SENP6 inh 96.1 | SENP8 conf 92.6 | SENP6 confirm 94.6 | SENP7 conf 100.8 | Casp3 select 90.0 | Luc interf 94.2
CCN1CCN(c2nc(N)c([N+](=O)[O-])c(Nc3ccc(C)c(C)c3)n2)CC1	none
COc1cccc(OCc2nc3c4cnn(-c5ccccc5)c4ncn3n2)c1	SENP7 block 73 | SENP8 conf inactive | SENP6 confirm inactive | SENP7 conf inactive | Casp3 select inactive | Luc interf inactive
COC(=O)c1cccc(NC(=O)c2cccs2)c1C	none
Cc1nnc(SCc2cc(=O)[nH]c(/N=C(\N)Nc3ccccc3)n2)s1	none
COc1cc(N)c(C(=O)c2nccc3cc(OC)c(OC)cc23)cc1OC	none
Cc1ccsc1/C=N/NC(=O)c1ccccn1	SENP6 inh 61 | SENP8 conf inactive | SENP6 confirm inactive | SENP7 conf 78 | Casp3 select 84 | Luc interf 60
Cc1cc(C)n(-c2ccc(C(=O)Oc3ccc4c(c3)OCO4)cc2)n1	SENP7 block 67 | SENP8 conf 62 | SENP6 confirm 70 | SENP7 conf 91 | Casp3 select 67 | Luc interf 57
O=C1/C(=C/c2ccc(F)cc2)CCC1C1CCCC1 (stereo not given)	SENP8 block-1 62, SENP7 block 62 | SENP8 conf inactive | SENP6 confirm inactive | SENP7 conf inactive | Casp3 select 54 | Luc interf inactive
O=C(CC(=O)c1ccccc1)Nc1cccnc1	none
Cc1ccc(NC2=CC(=O)C(=O)c3ccccc32)c(C)c1	SENP6 inh 51 (no result: HSP90 inh) | SENP8 conf inactive | SENP6 confirm inactive | SENP7 conf inactive | Casp3 select inactive | Luc interf inactive
CCOC(=O)C1CSC2(CCC(c3ccccc3)CC2)N1 (stereo not given)	none
CC(/C=N/n1c(-c2ccccc2)n[nH]c1=S)=C\c1ccco1	none
O=C(O)Cc1ccc(NC(=S)Nc2ccc(Br)cc2Cl)cc1	none
